Assay results: paper PMC3218832

Biological target: RELARELA (p65 homodimer) (Homo sapiens, UniProt Q04206 1-307)
Assay: protein binding microarray; high values mean tight binding
Settings: dsDNA, one strand shown

Chain of RELARELA (p65 homodimer) (Q04206 1-307): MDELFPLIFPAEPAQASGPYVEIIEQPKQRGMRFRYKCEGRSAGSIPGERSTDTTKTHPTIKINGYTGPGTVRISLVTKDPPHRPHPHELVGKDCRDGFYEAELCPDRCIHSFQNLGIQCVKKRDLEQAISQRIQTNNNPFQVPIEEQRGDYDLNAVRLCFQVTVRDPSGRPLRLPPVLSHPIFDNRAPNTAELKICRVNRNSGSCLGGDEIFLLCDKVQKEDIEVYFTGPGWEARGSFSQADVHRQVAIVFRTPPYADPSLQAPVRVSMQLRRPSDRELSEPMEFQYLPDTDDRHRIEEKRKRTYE

Sequence	binding signal
CAAGGAGCCCC	-0.885 z-score
CGGTAGCCCCT	0.0258 z-score
CAGTAAATCCT	-0.441 z-score
AGGTTCGCCCT	-0.645 z-score
GAGAGATTCCC	1.47 z-score
GAGGGCCTCCT	-0.673 z-score
CAGAAGGCCCC	-0.908 z-score
AAAAATCCCCT	2.27 z-score
AAATTGTCCCT	0.833 z-score
AGAAACTTCCC	2.01 z-score
AGGAGAACCCT	-0.567 z-score
GAATTTGTCCC	1.3 z-score
AAGATGCCCCC	0.101 z-score
GAAGGCATCCT	-0.848 z-score
CAGATAGCCCT	-0.575 z-score
GAAGGCGTCCC	-0.376 z-score
GGGTTACTCCC	0.497 z-score
GAGAAGCCCCT	-0.384 z-score
GGAAGAGCCCT	-0.298 z-score

Sequence	binding signal
GGAGGAGTCCC	0.299 z-score
CGATTAATCCC	0.0967 z-score
AAGGTATTCCT	-0.0185 z-score
CAAGGTATCCC	-0.591 z-score
AAGAATCCCCC	1.26 z-score
GAATAACTCCT	-0.147 z-score
CGAGAATCCCT	-0.154 z-score
AAGGTCCCCCC	-0.0871 z-score
GAAGGCCCCCC	-1.44 z-score
CAAAAACCCCT	1.05 z-score
AAGTGAACCCT	-0.647 z-score
AAAGGGATCCC	0.0658 z-score
CGGAAATCCCT	2.44 z-score
GGAGGTACCCT	-0.125 z-score
CAGGGGACCCT	-0.887 z-score
CAATGGTTCCT	0.0242 z-score
CAGAGCACCCT	-0.924 z-score
CAAGTGGCCCT	-1.09 z-score
CAAGTCACCCC	-0.939 z-score

Biological target: p50p50 homodimer (Homo sapiens, UniProt P19838 7-356)
Sequence (P19838 7-356): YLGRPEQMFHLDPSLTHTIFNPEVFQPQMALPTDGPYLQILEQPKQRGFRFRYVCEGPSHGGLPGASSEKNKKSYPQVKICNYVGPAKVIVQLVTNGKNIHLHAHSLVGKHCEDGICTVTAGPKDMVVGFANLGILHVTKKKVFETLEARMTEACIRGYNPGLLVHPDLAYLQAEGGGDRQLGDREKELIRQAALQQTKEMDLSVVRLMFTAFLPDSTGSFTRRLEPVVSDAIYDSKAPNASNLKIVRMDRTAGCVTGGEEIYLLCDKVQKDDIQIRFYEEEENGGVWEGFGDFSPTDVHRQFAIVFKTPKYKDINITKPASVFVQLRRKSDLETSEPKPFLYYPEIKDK
Assay: as above
Settings: dsDNA, one strand shown

Sequence	binding signal
CAAGGAGCCCC	0.241 z-score
CGGTAGCCCCT	0.991 z-score
CAGTAAATCCT	-1.23 z-score
AGGTTCGCCCT	-1.28 z-score
GAGAGATTCCC	0.649 z-score
GAGGGCCTCCT	-1.05 z-score
CAGAAGGCCCC	-0.224 z-score
AAAAATCCCCT	1.6 z-score
AAATTGTCCCT	1.43 z-score
AGAAACTTCCC	0.652 z-score
AGGAGAACCCT	-0.719 z-score
GAATTTGTCCC	0.832 z-score
AAGATGCCCCC	1.09 z-score
GAAGGCATCCT	-1.34 z-score
CAGATAGCCCT	-1.02 z-score
GAAGGCGTCCC	-0.0302 z-score
GGGTTACTCCC	0.249 z-score
GAGAAGCCCCT	1.19 z-score
GGAAGAGCCCT	-0.632 z-score

Sequence	binding signal
GGAGGAGTCCC	0.853 z-score
CGATTAATCCC	-0.315 z-score
AAGGTATTCCT	-0.222 z-score
CAAGGTATCCC	-0.9 z-score
AAGAATCCCCC	1.57 z-score
GAATAACTCCT	-1.37 z-score
CGAGAATCCCT	0.393 z-score
AAGGTCCCCCC	1.12 z-score
GAAGGCCCCCC	0.635 z-score
CAAAAACCCCT	1.47 z-score
AAGTGAACCCT	-1.09 z-score
AAAGGGATCCC	-0.302 z-score
CGGAAATCCCT	1.09 z-score
GGAGGTACCCT	0.0465 z-score
CAGGGGACCCT	0.487 z-score
CAATGGTTCCT	-1.26 z-score
CAGAGCACCCT	-0.392 z-score
CAAGTGGCCCT	-1.71 z-score
CAAGTCACCCC	-0.66 z-score

Biological target: T1, p52p52 homodimer (Homo sapiens, UniProt Q00653 4-332)
T1 sequence: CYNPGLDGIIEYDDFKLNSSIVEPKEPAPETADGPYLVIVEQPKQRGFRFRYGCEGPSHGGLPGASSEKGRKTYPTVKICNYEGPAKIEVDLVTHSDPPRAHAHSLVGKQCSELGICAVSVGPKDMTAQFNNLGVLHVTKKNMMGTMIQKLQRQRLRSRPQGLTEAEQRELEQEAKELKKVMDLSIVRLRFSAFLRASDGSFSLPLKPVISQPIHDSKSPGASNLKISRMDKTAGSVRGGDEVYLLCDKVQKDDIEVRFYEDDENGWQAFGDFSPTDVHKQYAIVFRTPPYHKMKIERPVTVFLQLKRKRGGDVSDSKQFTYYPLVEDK
Assay: as above
Settings: dsDNA, one strand shown

Sequence	binding signal
CAAGGAGCCCC	-0.0311 z-score
CGGTAGCCCCT	0.543 z-score
CAGTAAATCCT	-0.605 z-score
AGGTTCGCCCT	-0.726 z-score
GAGAGATTCCC	0.325 z-score
GAGGGCCTCCT	-0.564 z-score
CAGAAGGCCCC	-0.259 z-score
AAAAATCCCCT	3.18 z-score
AAATTGTCCCT	1.92 z-score
AGAAACTTCCC	0.45 z-score
AGGAGAACCCT	-0.426 z-score
GAATTTGTCCC	0.9 z-score
AAGATGCCCCC	0.461 z-score
GAAGGCATCCT	-0.851 z-score
CAGATAGCCCT	-0.544 z-score
GAAGGCGTCCC	-0.0163 z-score
GGGTTACTCCC	1.29 z-score
GAGAAGCCCCT	1.26 z-score
GGAAGAGCCCT	-0.649 z-score

Sequence	binding signal
GGAGGAGTCCC	0.586 z-score
CGATTAATCCC	-0.0861 z-score
AAGGTATTCCT	-0.0124 z-score
CAAGGTATCCC	-0.296 z-score
AAGAATCCCCC	2.41 z-score
GAATAACTCCT	-0.713 z-score
CGAGAATCCCT	0.327 z-score
AAGGTCCCCCC	0.844 z-score
GAAGGCCCCCC	0.244 z-score
CAAAAACCCCT	2.66 z-score
AAGTGAACCCT	-0.646 z-score
AAAGGGATCCC	0.0251 z-score
CGGAAATCCCT	1.3 z-score
GGAGGTACCCT	-0.0665 z-score
CAGGGGACCCT	0.583 z-score
CAATGGTTCCT	-0.536 z-score
CAGAGCACCCT	-0.306 z-score
CAAGTGGCCCT	-0.67 z-score
CAAGTCACCCC	-0.2 z-score

Biological target: RELA (p65) subunit of heterodimer;p50 subunit (Homo sapiens;Homo sapiens, UniProt Q04206;P19838 1-307;7-356)
Sequence (Q04206 1-307, chain 1 of 2): as the sequence (Q04206 1-307) above
Sequence (P19838 7-356, chain 2 of 2): as the sequence (P19838 7-356) above
Assay: as above
Settings: dsDNA, one strand shown

Sequence	binding signal
CAAGGAGCCCC	-0.1 z-score
CGGTAGCCCCT	0.402 z-score
CAGTAAATCCT	-0.903 z-score
AGGTTCGCCCT	-0.876 z-score
GAGAGATTCCC	0.844 z-score
GAGGGCCTCCT	-0.901 z-score
CAGAAGGCCCC	-0.114 z-score
AAAAATCCCCT	2.55 z-score
AAATTGTCCCT	1.28 z-score
AGAAACTTCCC	0.846 z-score
AGGAGAACCCT	-0.838 z-score
GAATTTGTCCC	1.01 z-score
AAGATGCCCCC	0.893 z-score
GAAGGCATCCT	-1.13 z-score
CAGATAGCCCT	-0.662 z-score
GAAGGCGTCCC	-0.134 z-score
GGGTTACTCCC	0.568 z-score
GAGAAGCCCCT	1.3 z-score
GGAAGAGCCCT	-0.191 z-score

Sequence	binding signal
GGAGGAGTCCC	0.889 z-score
CGATTAATCCC	-0.0553 z-score
AAGGTATTCCT	-0.477 z-score
CAAGGTATCCC	-0.874 z-score
AAGAATCCCCC	2.44 z-score
GAATAACTCCT	-0.733 z-score
CGAGAATCCCT	0.25 z-score
AAGGTCCCCCC	1.52 z-score
GAAGGCCCCCC	0.456 z-score
CAAAAACCCCT	1.84 z-score
AAGTGAACCCT	-0.987 z-score
AAAGGGATCCC	-0.128 z-score
CGGAAATCCCT	1.35 z-score
GGAGGTACCCT	0.0938 z-score
CAGGGGACCCT	0.0452 z-score
CAATGGTTCCT	-0.894 z-score
CAGAGCACCCT	-0.624 z-score
CAAGTGGCCCT	-0.961 z-score
CAAGTCACCCC	-0.704 z-score
